High-throughput results from PubChem.
GSIS activator – primary screen for activators of insulin secretion dependent on glucose, INS-1E cells, GLuc reporter luminescence. INS-1E GLuc reporter insulin secretion, 2-3 h. activation, % at 16.6 µM. 370,000 compounds, 0.61% hits. AID 743287;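 active = lowest replicate activation of at least 40%, so every replicate reaches that level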
Ecoli rRNA inh – inhibitors of bacterial rRNA selective over humanized ribosomes; AID 720706; GFP signal change (wild-type ribosome), % (no concentration beside the values); E. coli WT GFP vs humanized-ribosome RFP mutants, fluorescence, 24 h; hits give low values; DMSO median 0, no signal -100; 350,000 compounds, 1.6% hits;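 active = significant combined selectivity score with lowered wild-type GFP, culture density cut under 30%, mutant RFP and density less affected; inactive = any of these conditions unmet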
DENV2 CPE – inhibitors of DENV2 cytopathic effect | DENV2-infected cells, cytopathic effect rescue, plate reader | CPE inhibition, % at 9.99 µM | 350,000 compounds, 1.7% hits | AID 651640; in the data active = CPE inhibition above about 20%, passing the limit was not always enough; tested in BHK-21 cells
CaV13 ICDI inh – Primary screen for inhibitors of IQ motif and Ca2+-dependent inactivation inhibitor domain binding in CACNA1D, Förster resonance energy transfer in living cells, …. HEK cells, CFP/YFP FRET ICDI-IQ, plate reader, 10 min; percent FRET-ratio fall versus neutral wells. AID 743397. inhibition, % at 12.3 µM. 340,000 compounds, 0.098% hits;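 active = mean replicate inhibition of at least 30% and at least 1% of replicates passing that level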
ERAP1 HTS inh – blocks human ERAP1 aminopeptidase activity; Q9NZ08; 340,000 compounds, 0.15% hits; recombinant ERAP1, Leu-AMC fluorescence, 60 min; inhibition, % at 10.7 µM;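 active = mean replicate inhibition of at least 30%, or all replicates individually reaching that 30% level; inactive = mean below 30% and not every replicate reaching it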
Target sequence (Q9NZ08 whole entry, looked up): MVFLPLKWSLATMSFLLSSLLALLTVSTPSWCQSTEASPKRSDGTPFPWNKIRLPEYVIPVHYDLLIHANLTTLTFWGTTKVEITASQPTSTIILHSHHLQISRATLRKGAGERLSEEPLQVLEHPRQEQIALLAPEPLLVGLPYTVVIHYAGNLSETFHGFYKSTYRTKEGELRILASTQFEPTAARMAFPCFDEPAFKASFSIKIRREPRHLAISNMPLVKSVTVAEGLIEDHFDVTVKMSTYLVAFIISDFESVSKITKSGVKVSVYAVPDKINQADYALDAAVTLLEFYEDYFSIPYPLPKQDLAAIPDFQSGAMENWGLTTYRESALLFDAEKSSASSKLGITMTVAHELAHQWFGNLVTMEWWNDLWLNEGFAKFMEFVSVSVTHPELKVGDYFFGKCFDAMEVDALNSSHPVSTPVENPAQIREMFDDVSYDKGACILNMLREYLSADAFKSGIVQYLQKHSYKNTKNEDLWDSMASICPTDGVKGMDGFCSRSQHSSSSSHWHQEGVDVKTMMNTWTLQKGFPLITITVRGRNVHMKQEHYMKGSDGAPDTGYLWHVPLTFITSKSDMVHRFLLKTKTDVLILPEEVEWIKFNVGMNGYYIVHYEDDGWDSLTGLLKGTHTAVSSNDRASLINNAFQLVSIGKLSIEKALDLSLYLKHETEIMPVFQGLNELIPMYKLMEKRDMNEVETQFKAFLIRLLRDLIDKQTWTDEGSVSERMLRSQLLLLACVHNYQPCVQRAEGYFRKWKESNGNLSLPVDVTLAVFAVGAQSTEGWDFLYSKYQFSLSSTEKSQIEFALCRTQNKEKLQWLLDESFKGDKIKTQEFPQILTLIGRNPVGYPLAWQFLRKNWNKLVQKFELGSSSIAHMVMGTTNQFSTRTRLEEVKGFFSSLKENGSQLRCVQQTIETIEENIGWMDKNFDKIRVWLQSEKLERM
PGC1a acetyl inh – PGC1a acetylation modulation, inhibitor mode | U2OS PGC1a acetylation, AlphaScreen anti-acetyl-lysine; with virally co-expressed GCN5 acetyltransferase | inhibition, % at 15.6 µM | 350,000 compounds, 0.17% hits | AID 651687;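 active = every replicate shows inhibition of at least 40%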
Numbers stand for hits; – = inactive; ? = inconclusive; · = no result given; ! = repeats disagree. Sampled rows, rich in hits. Any-hit rate of the full collection: about 3.2%.

SMILES | GSIS activator | Ecoli rRNA inh | DENV2 CPE | CaV13 ICDI inh | ERAP1 HTS inh | PGC1a acetyl inh
C[C@@H]1CN([C@H](C)CO)C(=O)c2cc(-c3ccc(F)cc3)cnc2O[C@@H]1CN(C)C(=O)c1ccccc1F | – | – | – | · | – | –
CCCNC(=O)Nc1ccc2c(c1)C(=O)N(C)C[C@H](OC)[C@H](C)CN(C)[C@H](C)CO2 | – | – | 38 | · | – | –
CCN(CC)S(=O)(=O)c1ccc2[nH]c(=O)cc(C(=O)Nc3ccccc3N3CCCC3)c2c1 | – | – | – | – | – | ·
CC(C)C(=O)Nc1ccc2c(c1)C(=O)N(C)[C@H]1CC[C@@H](CC(=O)NCCCN(C)C)O[C@@H]1CO2 | – | – | – | · | – | –
N#Cc1ccc(-c2ccc([C@@H]3[C@@H](CO)N4CCCCN(C(=O)Nc5ccc(F)cc5)C[C@@H]34)cc2)cc1 | – | – | – | · | – | –
O=[N+]([O-])c1ccc2cccnc2c1 | – | – | – | – | – | –
COCC(=O)N[C@@H]1CC[C@H](CC(=O)N2CCCCC2)O[C@@H]1CO | – | – | – | · | – | –
O=c1c2ccccc2sn1-c1cccc(Cl)c1 | – | – | – | – | · | ·
COc1ccccc1-c1cnc2c(c1)C(=O)N([C@@H](C)CO)C[C@@H](C)[C@H](CN(C)Cc1cccc(F)c1)O2 | – | – | – | · | – | –
COc1cccc(/C=N/NC(=O)N/N=C/c2cccc(OC)c2O)c1O | – | -31 | ? | – | – | ·
O=C(CSc1nccc(=O)[nH]1)N1CCOCC1 | – | – | 115.2 | – | – | –
O=C(NC1CCCC1)N1CC2(C1)[C@@H](c1ccccc1)[C@@H](CO)N2S(=O)(=O)Cc1ccccc1 | – | – | – | · | · | –
CC[C@H](C)Cc1cn([C@@H](CCCN=C(N)N)C(=O)NCCCCCCCCCCC(=O)N2CCNCC2)nn1 | – | -37 | – | – | – | ·
CC(=O)N1[C@H](C(=O)NCc2ccccc2F)[C@@H](CO)[C@@H]2Cn3c(ccc(-c4ccccc4)c3=O)[C@@H]21 | – | – | – | · | – | –
C[C@@H]1CN([C@H](C)CO)C(=O)Cc2cc(NC(=O)Cn3cnnn3)ccc2O[C@H]1CN(C)Cc1ccc(Oc2ccccc2)cc1 | – | – | – | · | – | –
COCCCNCCCCOc1cccc(Br)c1 | – | – | – | – | – | ·
CCc1c(O)nc(SCC(=O)Nc2nc3ccccc3s2)n(C2CCCCC2)c1=O | – | -16.6 | – | – | – | –
COc1ccccc1C=NNC(=O)NN=Cc1ccccc1OC | – | – | – | – | – | –
O=C(c1cccc(F)c1)N1CC(=O)N2[C@H](C1)[C@@H](c1ccc(-c3cccnc3)cc1)[C@@H]2CO | – | – | – | · | – | –
COCCNc1ncnc2c1ncn2[C@H]1CN(Cc2ccc(F)cc2)C[C@@H](CO)O1 | – | · | 40.3 | – | – | ·
CCOCCN1CCN(C2c3ccccc3CSc3ccccc32)CC1 (stereo not drawn) | – | -25 | – | – | – | –
O=C(Nc1ccc([N+](=O)[O-])cc1)Nc1ccc(OC(F)F)c(Cl)c1 | 174 | · | · | – | · | ·
C[C@@H]1CN([C@H](C)CO)C(=O)c2cccc(NC(=O)C3CCOCC3)c2O[C@@H]1CN(C)Cc1ccc(C(F)(F)F)cc1 | – | – | 39 | · | – | –
O=C(Nc1ccc(F)cc1)N[C@H]1CC[C@@H](CCn2cc(C3(O)CCCC3)nn2)O[C@H]1CO | – | – | – | · | – | –
O=C(C[C@@H]1CC[C@@H]2NC[C@H](O)COC[C@H]2O1)Nc1ccccc1 | – | – | – | · | – | –
SMILES | GSIS activator | Ecoli rRNA inh | DENV2 CPE | CaV13 ICDI inh | ERAP1 HTS inh | PGC1a acetyl inh
CCCCOc1ccc(C(=O)Nc2ccc(S(=O)(=O)Nc3onc(C)c3C)cc2)cc1 | – | -24 | – | – | – | ·
CCCCCCCCC#Cc1nc(C)ccc1OC | 56 | – | – | – | · | –
O=S(=O)(NC1CCN(Cc2ccc(OCCO)cc2)CC1)c1cc(Cl)ccc1Cl | · | · | – | · | – | –
O=C(c1ccoc1)N1CCCC(N2CCN(c3cccc(C(F)(F)F)c3)CC2)C1 (stereo not drawn) | – | – | – | – | – | –
CN1CCN(C(=O)C[C@H]2CC[C@@H]3[C@H](COC[C@@H](O)CN3S(=O)(=O)c3cccc(Cl)c3)O2)CC1 | – | – | 22.7 | · | – | –
COC(=O)C1=C(C)NC(C)=C(C(=O)OC)C1/C=C/c1ccccc1 | – | -32 | – | – | – | –
COCCN1C(=O)CN(S(C)(=O)=O)CC1(C)C(=O)Nc1ccc2c(c1)OCCO2 (stereo not drawn) | – | · | 33 | – | – | ·
O=C(CSc1c(Cl)cccc1Cl)NC1CCCc2ccccc21 (stereo not drawn) | 40.8 | – | – | – | – | ?
CCCCc1c(O)nc(SCC(=O)c2ccccc2)n(-c2ccccc2C)c1=O | – | -32 | – | – | – | –
COc1ccc(/C=C(\C#N)C(=O)N2CCOCC2)cc1Br | – | · | · | – | · | –
COc1ccccc1Nc1c2c(nc3ccc(N)cc13)CCCC2 | 65 | – | – | – | – | –
C[C@@H]1CCCCO[C@@H](CN(C)C(=O)NC2CCCCC2)[C@H](C)CN([C@@H](C)CO)C(=O)c2cc(NC(=O)C3CCCCC3)ccc2O1 | – | – | – | · | – | –
CCN(CC)C(=O)C1(P(=O)(c2ccccc2)c2ccccc2)CCC1 | 89.7 | – | – | – | – | –
Cc1noc(C)c1NC(=O)Nc1cccc2c1O[C@H](CN(C)S(=O)(=O)c1ccc(F)cc1)[C@@H](C)CN([C@H](C)CO)C2=O | – | – | – | – | – | –
Cc1ccc(S(=O)(=O)NCC(=O)OCC(=O)N(Cc2ccccc2)C(C)(C)C)cc1 | · | – | 93 | – | – | ·
C=CCn1c(SCC(=O)O)nc2sc(CC)cc2c1=O | – | – | – | – | – | –
O=C(Nc1nc(-c2ccccc2)cs1)c1ccccc1F | – | -20 | – | – | – | ·
Cc1cccc(CN2CCN(C3CN(Cc4cn(Cc5ccc(Cl)cc5)nn4)S(=O)(=O)C3)CC2)c1 (stereo not drawn) | – | -25.5 | – | – | · | ·
C[C@@H]1CN([C@H](C)CO)C(=O)c2cc(C#CC3CC3)cnc2O[C@H]1CN(C)C(=O)Nc1ccccc1 | – | – | 31.3 | · | – | –
